Four molecules from ChEMBL document CHEMBL1961873, “Compounds: GSK PKIS; Assays: Nanosyn kinase panel” (2012) can be followed below.

Experiment [1] has as its target T1, Serine/threonine-protein kinase D2 (Homo sapiens) (UniProt Q9BZL6).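 Note: mean value of PRKD2 inhibition, from the GSK PKIS screening panel.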
T1 sequence (whole entry): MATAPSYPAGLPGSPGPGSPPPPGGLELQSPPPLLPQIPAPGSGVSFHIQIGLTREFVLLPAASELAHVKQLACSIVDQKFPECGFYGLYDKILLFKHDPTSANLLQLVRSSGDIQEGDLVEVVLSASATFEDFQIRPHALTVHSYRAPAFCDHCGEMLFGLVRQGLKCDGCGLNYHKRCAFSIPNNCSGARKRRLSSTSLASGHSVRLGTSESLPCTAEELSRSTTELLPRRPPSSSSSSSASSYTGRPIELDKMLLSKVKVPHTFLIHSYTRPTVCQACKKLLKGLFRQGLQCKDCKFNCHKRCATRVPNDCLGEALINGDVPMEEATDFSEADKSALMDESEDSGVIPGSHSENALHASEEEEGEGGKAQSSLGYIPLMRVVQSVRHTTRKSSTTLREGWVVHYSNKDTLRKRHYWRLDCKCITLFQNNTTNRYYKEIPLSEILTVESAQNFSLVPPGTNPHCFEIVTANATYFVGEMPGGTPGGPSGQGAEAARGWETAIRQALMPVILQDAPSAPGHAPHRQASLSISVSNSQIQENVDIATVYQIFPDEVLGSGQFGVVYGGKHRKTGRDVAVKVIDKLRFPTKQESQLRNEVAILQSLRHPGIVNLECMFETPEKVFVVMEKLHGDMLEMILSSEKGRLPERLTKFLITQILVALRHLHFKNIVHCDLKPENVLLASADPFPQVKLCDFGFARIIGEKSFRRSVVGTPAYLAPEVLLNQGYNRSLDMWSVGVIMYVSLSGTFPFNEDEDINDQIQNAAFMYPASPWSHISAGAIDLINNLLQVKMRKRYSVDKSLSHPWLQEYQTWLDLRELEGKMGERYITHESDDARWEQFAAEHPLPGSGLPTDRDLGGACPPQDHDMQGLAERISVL
The conditions noted are these: at 1 µM.

In experiment [2] the target is T2, Serine/threonine-protein kinase D3 (Homo sapiens) (UniProt O94806).
T2 sequence (whole entry): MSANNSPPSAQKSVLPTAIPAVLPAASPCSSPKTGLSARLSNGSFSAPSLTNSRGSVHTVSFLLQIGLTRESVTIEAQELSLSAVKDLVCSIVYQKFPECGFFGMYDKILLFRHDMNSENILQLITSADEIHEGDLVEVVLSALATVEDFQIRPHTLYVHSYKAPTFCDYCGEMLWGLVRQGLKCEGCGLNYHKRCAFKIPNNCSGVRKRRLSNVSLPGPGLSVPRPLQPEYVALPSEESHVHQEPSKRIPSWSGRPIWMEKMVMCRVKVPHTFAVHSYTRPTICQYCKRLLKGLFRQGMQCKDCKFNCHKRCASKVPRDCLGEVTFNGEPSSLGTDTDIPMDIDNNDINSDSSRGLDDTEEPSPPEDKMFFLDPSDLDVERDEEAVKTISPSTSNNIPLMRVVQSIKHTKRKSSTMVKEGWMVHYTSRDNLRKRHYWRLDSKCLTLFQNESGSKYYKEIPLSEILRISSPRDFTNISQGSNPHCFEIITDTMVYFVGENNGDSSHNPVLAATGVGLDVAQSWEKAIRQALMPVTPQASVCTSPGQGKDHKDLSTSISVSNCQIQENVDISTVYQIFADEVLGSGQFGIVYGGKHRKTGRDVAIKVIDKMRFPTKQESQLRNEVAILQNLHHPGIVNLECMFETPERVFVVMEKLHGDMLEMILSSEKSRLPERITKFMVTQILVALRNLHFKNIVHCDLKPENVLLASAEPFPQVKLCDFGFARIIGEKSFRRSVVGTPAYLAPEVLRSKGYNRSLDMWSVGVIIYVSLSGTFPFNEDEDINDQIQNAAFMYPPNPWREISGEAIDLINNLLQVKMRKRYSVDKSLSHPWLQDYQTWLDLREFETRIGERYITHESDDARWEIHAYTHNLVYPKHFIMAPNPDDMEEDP
As to conditions: at 0.1 µM.

Experiment [3] addresses T2, Serine/threonine-protein kinase D3 (Homo sapiens). The conditions noted are these: at 1 µM.
Experiment [4] addresses T3, cGMP-dependent protein kinase 1 (Homo sapiens) (UniProt Q13976).
T3 sequence (whole entry): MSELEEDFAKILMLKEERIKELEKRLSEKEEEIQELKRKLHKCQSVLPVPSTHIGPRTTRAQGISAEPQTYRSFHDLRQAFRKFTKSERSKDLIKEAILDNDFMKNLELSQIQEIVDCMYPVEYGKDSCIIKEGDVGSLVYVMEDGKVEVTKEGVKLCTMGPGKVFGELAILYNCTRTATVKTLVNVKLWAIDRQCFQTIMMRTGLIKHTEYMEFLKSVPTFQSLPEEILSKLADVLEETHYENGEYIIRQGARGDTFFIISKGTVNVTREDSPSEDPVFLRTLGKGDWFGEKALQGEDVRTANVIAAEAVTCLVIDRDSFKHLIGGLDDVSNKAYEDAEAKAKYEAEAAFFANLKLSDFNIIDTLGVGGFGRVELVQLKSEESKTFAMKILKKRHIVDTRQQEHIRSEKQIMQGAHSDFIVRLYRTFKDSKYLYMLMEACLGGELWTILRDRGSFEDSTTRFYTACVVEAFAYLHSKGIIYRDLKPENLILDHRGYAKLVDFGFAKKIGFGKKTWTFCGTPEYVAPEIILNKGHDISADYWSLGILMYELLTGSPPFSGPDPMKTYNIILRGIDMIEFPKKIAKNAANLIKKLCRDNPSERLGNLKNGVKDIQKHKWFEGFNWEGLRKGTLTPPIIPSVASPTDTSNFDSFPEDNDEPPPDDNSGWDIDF
As to conditions: at 0.1 µM.

Experiment [5] has as its target T3, cGMP-dependent protein kinase 1 (Homo sapiens). As to conditions: at 1 µM.
Experiment [6] addresses T4, cGMP-dependent protein kinase 2 (Homo sapiens) (UniProt Q13237).
T4 sequence (whole entry): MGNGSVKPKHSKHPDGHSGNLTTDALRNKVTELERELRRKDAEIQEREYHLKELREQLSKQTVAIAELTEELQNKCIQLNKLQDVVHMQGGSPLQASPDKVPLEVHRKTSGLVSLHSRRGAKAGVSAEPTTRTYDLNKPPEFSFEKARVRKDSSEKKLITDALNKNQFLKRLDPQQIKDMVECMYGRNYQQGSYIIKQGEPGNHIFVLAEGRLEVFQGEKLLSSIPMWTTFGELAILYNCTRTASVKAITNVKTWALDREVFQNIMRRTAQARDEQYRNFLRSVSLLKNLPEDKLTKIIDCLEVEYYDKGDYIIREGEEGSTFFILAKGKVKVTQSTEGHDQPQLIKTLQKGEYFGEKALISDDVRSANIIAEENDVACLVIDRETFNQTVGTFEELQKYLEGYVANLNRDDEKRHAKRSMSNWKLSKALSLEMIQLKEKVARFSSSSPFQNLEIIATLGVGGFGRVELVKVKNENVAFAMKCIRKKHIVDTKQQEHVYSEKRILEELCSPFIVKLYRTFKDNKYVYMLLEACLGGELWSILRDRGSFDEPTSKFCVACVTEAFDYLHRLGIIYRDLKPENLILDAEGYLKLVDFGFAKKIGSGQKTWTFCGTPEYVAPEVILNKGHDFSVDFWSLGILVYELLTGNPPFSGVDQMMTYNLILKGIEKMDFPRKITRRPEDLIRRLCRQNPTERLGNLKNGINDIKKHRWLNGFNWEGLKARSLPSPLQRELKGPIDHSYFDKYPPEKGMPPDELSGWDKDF
The conditions noted are these: at 0.1 µM.

The target of experiment [7] is T4, cGMP-dependent protein kinase 2 (Homo sapiens). As to conditions: at 1 µM.
For experiment [8], the target named is T5, cAMP-dependent protein kinase catalytic subunit PRKX (Homo sapiens) (UniProt P51817).
T5 sequence (whole entry): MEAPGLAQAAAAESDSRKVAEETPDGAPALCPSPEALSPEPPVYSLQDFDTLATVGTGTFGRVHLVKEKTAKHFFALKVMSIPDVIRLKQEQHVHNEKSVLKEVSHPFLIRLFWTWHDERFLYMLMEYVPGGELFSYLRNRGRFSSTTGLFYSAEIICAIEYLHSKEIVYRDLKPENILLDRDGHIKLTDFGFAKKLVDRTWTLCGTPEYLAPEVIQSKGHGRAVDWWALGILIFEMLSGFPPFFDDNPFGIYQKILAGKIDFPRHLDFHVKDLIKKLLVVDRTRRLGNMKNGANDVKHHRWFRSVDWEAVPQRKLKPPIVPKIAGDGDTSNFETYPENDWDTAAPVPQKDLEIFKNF
As to conditions: at 0.1 µM.

The target in experiment [9] is T5, cAMP-dependent protein kinase catalytic subunit PRKX (Homo sapiens). The conditions noted are these: at 1 µM.
Experiment [10] has as its target Rho-associated protein kinase 1 (Homo sapiens) (UniProt Q13464). The conditions noted are these: at 0.1 µM.
The target is the same in experiment [11]. The conditions noted are these: at 1 µM.
Experiment [12] concerns the target Rho-associated protein kinase 2 (Homo sapiens) (UniProt O75116). The conditions noted are these: at 0.1 µM.
Experiment [13] shares this target. As to conditions: at 1 µM.
Experiment [14] deals with Ribosomal protein S6 kinase alpha-1 (Homo sapiens) (UniProt Q15418). The conditions noted are these: at 0.1 µM.
Sequence of Ribosomal protein S6 kinase alpha-1 (Homo sapiens) (Q15418 whole entry): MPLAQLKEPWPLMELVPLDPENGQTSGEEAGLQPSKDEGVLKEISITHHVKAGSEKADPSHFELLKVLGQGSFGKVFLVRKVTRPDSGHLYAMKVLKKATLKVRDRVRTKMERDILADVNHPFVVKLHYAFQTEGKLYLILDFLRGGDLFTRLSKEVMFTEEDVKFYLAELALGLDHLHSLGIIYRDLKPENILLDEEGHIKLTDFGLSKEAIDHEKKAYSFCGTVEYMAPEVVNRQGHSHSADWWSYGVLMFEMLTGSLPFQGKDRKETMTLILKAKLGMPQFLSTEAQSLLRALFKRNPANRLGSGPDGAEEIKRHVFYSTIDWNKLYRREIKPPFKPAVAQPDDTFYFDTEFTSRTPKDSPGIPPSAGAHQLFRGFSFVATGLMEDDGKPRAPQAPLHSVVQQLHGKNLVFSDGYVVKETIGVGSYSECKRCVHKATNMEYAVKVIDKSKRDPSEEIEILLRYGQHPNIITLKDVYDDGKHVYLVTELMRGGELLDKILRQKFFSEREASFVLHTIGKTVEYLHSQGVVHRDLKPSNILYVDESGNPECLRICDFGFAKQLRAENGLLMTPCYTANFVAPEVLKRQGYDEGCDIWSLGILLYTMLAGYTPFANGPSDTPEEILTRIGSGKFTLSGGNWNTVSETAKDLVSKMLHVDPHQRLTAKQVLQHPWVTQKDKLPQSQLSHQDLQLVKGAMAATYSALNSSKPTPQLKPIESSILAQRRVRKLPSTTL
The target is the same in experiment [15]. The conditions noted are these: at 1 µM.
Experiment [16] has as its target Ribosomal protein S6 kinase alpha-3 (Homo sapiens) (UniProt P51812). The conditions noted are these: at 0.1 µM.
The target is the same in experiment [17]. As to conditions: at 1 µM.
Experiment [18] concerns the target Ribosomal protein S6 kinase alpha-2 (Homo sapiens) (UniProt Q15349). As to conditions: at 0.1 µM.
Experiment [19] shares this target. The conditions noted are these: at 1 µM.
Experiment [20] addresses Ribosomal protein S6 kinase alpha-6 (Homo sapiens) (UniProt Q9UK32). As to conditions: at 0.1 µM.

Structures are written as SMILES.

By inhibition is commonly meant the drop in the measured response relative to a control, in per cent.

Sequence of Rho-associated protein kinase 1 (Homo sapiens) (Q13464 2-1354 limits assumed): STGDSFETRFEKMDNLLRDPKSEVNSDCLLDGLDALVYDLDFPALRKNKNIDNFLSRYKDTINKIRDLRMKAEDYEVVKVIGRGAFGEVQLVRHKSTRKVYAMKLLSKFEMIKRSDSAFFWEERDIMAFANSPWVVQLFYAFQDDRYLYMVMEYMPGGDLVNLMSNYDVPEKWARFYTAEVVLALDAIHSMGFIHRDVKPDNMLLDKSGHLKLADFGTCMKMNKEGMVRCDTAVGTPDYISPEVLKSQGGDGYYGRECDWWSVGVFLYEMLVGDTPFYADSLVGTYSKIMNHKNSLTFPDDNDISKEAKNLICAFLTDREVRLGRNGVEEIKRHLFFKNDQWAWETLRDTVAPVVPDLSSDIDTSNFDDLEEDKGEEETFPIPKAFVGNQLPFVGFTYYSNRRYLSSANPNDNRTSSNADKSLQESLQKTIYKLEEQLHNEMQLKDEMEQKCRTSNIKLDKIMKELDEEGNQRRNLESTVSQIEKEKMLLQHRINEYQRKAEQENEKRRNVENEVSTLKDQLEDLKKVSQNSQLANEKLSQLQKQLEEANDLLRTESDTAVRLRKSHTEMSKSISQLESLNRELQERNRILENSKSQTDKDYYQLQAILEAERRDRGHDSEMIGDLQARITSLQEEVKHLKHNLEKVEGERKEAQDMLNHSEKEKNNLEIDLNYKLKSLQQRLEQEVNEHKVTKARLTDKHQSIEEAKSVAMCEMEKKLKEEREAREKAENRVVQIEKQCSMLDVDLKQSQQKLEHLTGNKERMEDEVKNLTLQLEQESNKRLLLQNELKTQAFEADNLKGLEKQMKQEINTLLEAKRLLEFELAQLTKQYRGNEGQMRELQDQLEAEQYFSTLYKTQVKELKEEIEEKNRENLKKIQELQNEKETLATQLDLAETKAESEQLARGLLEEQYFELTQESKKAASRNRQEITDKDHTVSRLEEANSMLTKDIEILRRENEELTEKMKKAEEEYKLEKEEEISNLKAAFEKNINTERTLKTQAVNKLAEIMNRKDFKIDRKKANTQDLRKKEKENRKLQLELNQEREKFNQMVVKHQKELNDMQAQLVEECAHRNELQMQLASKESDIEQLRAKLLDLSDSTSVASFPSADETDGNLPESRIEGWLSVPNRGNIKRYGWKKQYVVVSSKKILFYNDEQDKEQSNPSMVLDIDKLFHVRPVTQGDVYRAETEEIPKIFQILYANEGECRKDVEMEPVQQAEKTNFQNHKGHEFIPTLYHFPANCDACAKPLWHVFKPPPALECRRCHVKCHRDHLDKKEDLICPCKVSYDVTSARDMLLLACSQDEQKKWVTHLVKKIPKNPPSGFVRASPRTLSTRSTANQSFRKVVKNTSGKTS
Sequence of Ribosomal protein S6 kinase alpha-3 (Homo sapiens) (P51812 whole entry): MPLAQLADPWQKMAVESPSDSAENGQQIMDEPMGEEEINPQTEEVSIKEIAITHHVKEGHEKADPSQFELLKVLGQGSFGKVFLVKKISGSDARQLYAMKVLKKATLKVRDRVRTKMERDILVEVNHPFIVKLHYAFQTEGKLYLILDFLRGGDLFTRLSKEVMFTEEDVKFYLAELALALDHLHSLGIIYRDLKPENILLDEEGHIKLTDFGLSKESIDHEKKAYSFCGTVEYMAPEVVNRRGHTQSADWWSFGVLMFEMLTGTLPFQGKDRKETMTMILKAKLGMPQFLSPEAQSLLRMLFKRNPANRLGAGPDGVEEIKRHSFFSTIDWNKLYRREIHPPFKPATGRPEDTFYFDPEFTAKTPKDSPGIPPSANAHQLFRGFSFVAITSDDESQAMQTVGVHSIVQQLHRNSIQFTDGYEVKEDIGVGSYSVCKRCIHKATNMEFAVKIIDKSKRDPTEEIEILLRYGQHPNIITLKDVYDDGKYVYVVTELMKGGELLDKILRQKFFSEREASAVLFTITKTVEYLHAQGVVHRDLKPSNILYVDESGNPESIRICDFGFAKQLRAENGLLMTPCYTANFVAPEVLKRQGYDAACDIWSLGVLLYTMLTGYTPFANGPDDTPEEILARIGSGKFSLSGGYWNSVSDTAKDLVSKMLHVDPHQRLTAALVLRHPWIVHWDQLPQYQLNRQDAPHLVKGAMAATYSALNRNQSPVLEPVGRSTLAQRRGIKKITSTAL
Sequence of Rho-associated protein kinase 2 (Homo sapiens) (O75116 whole entry, looked up): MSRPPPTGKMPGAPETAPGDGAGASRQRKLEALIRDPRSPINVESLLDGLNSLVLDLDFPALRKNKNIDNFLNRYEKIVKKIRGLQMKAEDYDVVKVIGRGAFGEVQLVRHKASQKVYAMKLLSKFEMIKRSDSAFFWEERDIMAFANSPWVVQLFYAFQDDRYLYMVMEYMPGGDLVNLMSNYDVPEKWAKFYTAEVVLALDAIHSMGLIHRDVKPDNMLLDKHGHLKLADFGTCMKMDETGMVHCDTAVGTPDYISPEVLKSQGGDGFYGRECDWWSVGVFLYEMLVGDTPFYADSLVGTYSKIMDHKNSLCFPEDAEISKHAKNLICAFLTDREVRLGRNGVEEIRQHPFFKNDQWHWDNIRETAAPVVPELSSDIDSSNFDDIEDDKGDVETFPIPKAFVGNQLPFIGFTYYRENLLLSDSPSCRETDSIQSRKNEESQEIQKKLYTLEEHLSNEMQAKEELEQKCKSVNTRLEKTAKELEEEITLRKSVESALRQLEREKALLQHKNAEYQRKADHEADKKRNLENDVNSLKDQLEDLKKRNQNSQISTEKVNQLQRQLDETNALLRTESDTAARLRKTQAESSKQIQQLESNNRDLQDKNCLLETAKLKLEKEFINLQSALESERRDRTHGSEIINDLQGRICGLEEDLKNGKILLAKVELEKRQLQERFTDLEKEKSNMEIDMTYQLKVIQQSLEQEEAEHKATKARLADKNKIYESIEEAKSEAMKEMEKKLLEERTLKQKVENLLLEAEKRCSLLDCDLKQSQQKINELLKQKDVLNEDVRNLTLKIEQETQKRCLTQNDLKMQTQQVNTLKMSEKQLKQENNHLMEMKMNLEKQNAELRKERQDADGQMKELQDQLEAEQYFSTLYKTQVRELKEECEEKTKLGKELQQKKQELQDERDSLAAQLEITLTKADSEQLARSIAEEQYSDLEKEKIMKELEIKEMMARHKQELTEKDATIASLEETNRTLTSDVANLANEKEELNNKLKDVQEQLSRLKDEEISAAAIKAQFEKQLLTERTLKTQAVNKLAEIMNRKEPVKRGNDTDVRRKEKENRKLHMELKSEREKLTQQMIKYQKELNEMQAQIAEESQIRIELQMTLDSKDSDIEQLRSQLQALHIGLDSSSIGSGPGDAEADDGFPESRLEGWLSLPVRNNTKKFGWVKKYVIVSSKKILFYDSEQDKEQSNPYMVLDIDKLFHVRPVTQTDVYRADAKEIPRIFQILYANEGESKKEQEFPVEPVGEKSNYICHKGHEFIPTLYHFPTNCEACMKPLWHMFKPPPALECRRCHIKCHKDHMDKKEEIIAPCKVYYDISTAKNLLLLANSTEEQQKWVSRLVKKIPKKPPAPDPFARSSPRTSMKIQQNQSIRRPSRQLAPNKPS
Sequence of Ribosomal protein S6 kinase alpha-2 (Homo sapiens) (Q15349 whole entry): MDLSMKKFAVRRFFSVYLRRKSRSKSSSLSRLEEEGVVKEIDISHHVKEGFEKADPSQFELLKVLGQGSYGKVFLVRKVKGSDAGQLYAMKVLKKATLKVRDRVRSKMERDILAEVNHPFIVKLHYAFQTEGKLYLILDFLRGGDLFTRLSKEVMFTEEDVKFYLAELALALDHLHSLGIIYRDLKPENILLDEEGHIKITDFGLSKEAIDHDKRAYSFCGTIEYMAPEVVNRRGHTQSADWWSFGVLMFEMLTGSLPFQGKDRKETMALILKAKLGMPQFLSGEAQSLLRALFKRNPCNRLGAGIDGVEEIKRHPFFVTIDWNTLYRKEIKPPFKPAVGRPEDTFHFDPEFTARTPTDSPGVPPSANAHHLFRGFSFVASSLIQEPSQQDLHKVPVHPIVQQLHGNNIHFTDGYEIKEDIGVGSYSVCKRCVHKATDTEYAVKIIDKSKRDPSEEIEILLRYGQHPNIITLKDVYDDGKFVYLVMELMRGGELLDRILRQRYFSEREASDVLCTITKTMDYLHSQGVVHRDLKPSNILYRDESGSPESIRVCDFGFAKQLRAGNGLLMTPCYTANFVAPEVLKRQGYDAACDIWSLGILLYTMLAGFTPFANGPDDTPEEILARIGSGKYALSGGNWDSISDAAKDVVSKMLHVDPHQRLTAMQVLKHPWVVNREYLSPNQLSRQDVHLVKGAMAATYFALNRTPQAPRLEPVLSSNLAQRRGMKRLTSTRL

Consider `Cc1cc(-c2ccccn2)cc(C)c1/C=C/c1cncc(-c2nn[nH]n2)c1`, for which the inhibition in experiment [1] stood at 12.2%; in [2], 6.27%; in experiment [3] it was 12.1%; in [4] it was 3.51%; in experiment [5], 5.76%; in experiment [6], 2.46%. Further, the inhibition in experiment [7] is 5.89%; in [8], 2%; in [9], 2.53%; in experiment [10], 2.04%; in [11], 2.97%; in experiment [12], 1.11%. Besides, the inhibition in experiment [13] was 3.33%; in experiment [14] it was -1.27%; in experiment [15], 1.85%; in experiment [16], -0.57%; in experiment [17] it was 1.01%; in [18] it was 0.4%. Also, the inhibition in [19] was 1.84%; in [20], -1.04%.
On to `COc1cccc(-n2ncc3c(N/N=C/c4ccc(C)cc4)ncnc32)c1`, for which the inhibition in [1] was determined as 8.29%; in experiment [2], 5.18%; in experiment [3], 9.61%; in experiment [4], 3.66%; in [5], 7.27%; in experiment [6], 3.43%. Moreover, the inhibition was 5.99% in [7]; 2.31% in experiment [8]; 4.53% in experiment [9]; 3.27% in experiment [10]; 4.15% in experiment [11]; 3.08% in experiment [12]. Moreover, the inhibition was 5.34% in experiment [13]; 2.5% in experiment [14]; 6.59% in experiment [15]; 0.75% in experiment [16]; 5.14% in experiment [17]; 3.75% in experiment [18]. The inhibition worked out at 4.8% in experiment [19] and 0.68% in experiment [20].
Take `CCCN1CCCC(c2ccc(Nc3nc(Nc4cc(F)ccc4C(N)=O)c4cc[nH]c4n3)c(OC)c2)C1` (stereo not given): the inhibition worked out at 81.1% in [1]; 19.6% in experiment [2]; 72.7% in experiment [3]; 7.1% in [4]; 32.9% in [5]; 4.78% in experiment [6]. Also, the inhibition in [7] is 26.3%; in experiment [8] it was 0.44%; in [9], 0.52%; in experiment [10], 22.5%; in experiment [11], 67.7%; in [12] it was 27.2%. Besides, the inhibition was found to be 71.3% in experiment [13]; 35.1% in [14]; 72.5% in [15]; 22.6% in [16]; 40.2% in experiment [17]; 9.15% in experiment [18]. Also, the results for the inhibition in [19] and in experiment [20] were 38% and 19.7%, respectively.
On to `CN(C)c1cc2c(Nc3ccc4c(cnn4Cc4ccccc4)c3)ncnc2cn1`, for which the inhibition was determined as 4.01% in experiment [1]; 3.24% in experiment [2]; 4.21% in [3]; 0.2% in experiment [4]; 4.15% in [5]; 2.57% in experiment [6]. Besides, the inhibition in [7] stood at 2.77%; in experiment [8], 1.48%; in experiment [9], 0.84%; in experiment [10] it was 0.25%; in experiment [11], 2.38%; in [12], 2.57%. The inhibition in experiment [13] amounted to 3.89%; in [14], 0.98%; in [15], 3.04%; in experiment [16] it was 1.41%; in [17], 2.13%; in experiment [18] it was 1.63%. Besides, the results for the inhibition in experiment [19] and in [20] were 3.42% and 0.97%, respectively.
